Many of the other results were omitted from the sample, so hits are more common in it than they were.
RBX1-CUL1 inh – inhibitors of human ROC1-CUL1 ubiquitin ligase activity | inhibition, % at 10 µM | E3 ubiquitin-protein ligase RBX1 (Homo sapiens) + Cullin-1 (Homo sapiens), P62877+Q13616 | actives 0.6% (n = 140,000) | in vitro K48 di-Ub FRET, acceptor:donor ratio, 45 min; in the data active = inhibition above about 25%
Target sequence (P62877 whole entry, looked up): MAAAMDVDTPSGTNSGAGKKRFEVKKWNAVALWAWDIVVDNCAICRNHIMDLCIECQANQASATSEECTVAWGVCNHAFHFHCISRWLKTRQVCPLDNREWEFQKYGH
Target sequence (Q13616 whole entry, looked up): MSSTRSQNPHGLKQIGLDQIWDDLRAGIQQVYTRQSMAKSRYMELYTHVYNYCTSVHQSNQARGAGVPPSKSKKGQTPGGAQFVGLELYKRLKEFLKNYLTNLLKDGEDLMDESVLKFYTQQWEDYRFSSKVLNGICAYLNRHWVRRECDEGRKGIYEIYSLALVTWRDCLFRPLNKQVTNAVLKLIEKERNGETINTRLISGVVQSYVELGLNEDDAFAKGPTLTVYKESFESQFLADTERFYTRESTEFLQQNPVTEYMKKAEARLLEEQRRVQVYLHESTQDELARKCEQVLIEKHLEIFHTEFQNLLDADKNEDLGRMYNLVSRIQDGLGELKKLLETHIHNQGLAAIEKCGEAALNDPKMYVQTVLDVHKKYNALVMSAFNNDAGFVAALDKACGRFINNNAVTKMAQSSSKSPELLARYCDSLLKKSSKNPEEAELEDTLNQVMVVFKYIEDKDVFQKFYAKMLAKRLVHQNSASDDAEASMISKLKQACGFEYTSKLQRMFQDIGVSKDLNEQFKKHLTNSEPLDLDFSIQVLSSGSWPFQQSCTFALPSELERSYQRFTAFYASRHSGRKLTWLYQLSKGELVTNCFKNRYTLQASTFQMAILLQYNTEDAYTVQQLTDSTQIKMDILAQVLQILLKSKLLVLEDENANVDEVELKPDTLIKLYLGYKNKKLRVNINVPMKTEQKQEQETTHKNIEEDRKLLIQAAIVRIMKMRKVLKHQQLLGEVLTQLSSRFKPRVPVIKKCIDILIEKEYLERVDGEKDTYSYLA
Of the large screens only hits and unclear results are named; the others gave an inactive call.

COC(=O)c1cccc(-n2c(C)cc(/C=C3\SC(=O)N(Cc4ccc(F)cc4)C3=O)c2C)c1	none
CN(C)CCCNc1oc(-c2cccs2)nc1S(=O)(=O)c1ccc(Cl)cc1	none
Cc1ccc(COc2ccccc2/C=C2\C(=O)NN(c3ccccc3)C2=O)cc1	none
CCOc1ccccc1C(=O)Nc1ccc(NC(C)=O)cc1	none
Cc1c(CC(=O)NCC(N)=O)c2c(n1CCc1ccccc1)CCCC2=O	none
N=c1n(CCOc2ccccc2)c2ccccc2n1CCc1ccccc1	none
CCN1CCN(C(=O)CCC2CCN(C(=O)c3csc(C(C)=O)c3)CC2)CC1	none
Cc1c(C(c2ccc(Br)cc2)C2C(=O)Oc3ccccc3C2=O)c(=O)n(-c2ccccc2)n1C (centres undefined)	none
COc1ccc(C(C2C(=O)Oc3ccc(C)cc3C2=O)C2C(=O)Oc3ccc(C)cc3C2=O)cc1 (centres undefined)	RBX1-CUL1 inh 69
COC(=O)C(O)(C1C(=O)N(c2ccccc2)N=C1C)C(F)(F)F (centres undefined)	RBX1-CUL1 inh 75
COc1ccc(C(=O)Nc2ccc3nc(SCC(=O)N4CCOCC4)sc3c2)cc1	none
Cc1ccc(C2c3c(n[nH]c3-c3ccc(CC(C)C)cc3)OC(=N)C2C#N)cc1 (centres undefined)	none
CCCCCCCc1nn2c(N)c(C=C3C=C(Cl)C(=O)C(Cl)=C3)c(=O)nc2s1	RBX1-CUL1 inh 95
Cc1ccc(-n2c(=O)c3c(n4c(SCC(=O)c5ccc(Cl)cc5)nnc24)-c2ccccc2CC32CCCCC2)cc1	none
COc1cc(C)ccc1OCc1nc(C(=O)N2C[C@H]3CC[C@H]2C3)co1	none
Cc1cccc(-n2c(C)c(C)n3c4c(=O)n(C)c(=O)n(C)c4nc23)c1	RBX1-CUL1 inh 26
O=c1[nH]nnc2c1sc1nc3c(c(-c4ccc(Cl)cc4)c12)CCCC3	none
COc1ccc2c(c1)CCc1sc(NC(=O)c3ccc(Cl)cc3)nc1-2	none
CCc1c(C)nc2nc(C)nn2c1N1CCN(c2ccccn2)CC1	none
CCN=C1CC=CC=C(C(=O)/C=C/c2ccc(C#N)cc2)C1=O	none
COc1ccc(C(=O)Nc2nc3c(s2)Cc2cc(OC)ccc2-3)cc1	RBX1-CUL1 inh 39.6
COc1cc(/C=C2\C(=O)NN(c3ccccc3)C2=O)cc(Cl)c1OCCCOc1ccccc1	RBX1-CUL1 inh 93
Cc1ccccc1/C=C1/SC(=Nc2ccccc2)NC1=O	none
CCN=C1CC=CC=C(C(=O)/C=C/c2ccc(CC)cc2)C1=O	none
CCOC(=O)c1ccc(NC(=O)CCCCCN2C(=O)/C(=C\c3ccc(Cl)cc3)SC2=S)cc1	none
OC(COC12CC3CC(CC(C3)C1)C2)CN1CCc2ccccc2C1 (centres undefined)	none
CCOc1ccc(S(=O)(=O)Nc2cc3c(C(=O)OC)c(COC)oc3c3ccccc23)cc1	none
O=C(NNC(=O)c1cc2cc(Br)ccc2oc1=O)c1ccc(O)cc1O	RBX1-CUL1 inh 43.9
COc1ccc2c(c1)Cc1sc(NC(=O)c3ccccc3C)nc1-2	RBX1-CUL1 inh 32.1
CC(=O)N1C=Cc2c[nH]cc2C(C)=N1	none
Cc1ccc(OCCCN2CCCCC2)c(Cl)c1	none
CC1=C(C#N)C(=O)N(C)C(=O)/C1=C\c1ccc(-c2ccc(C(=O)OC(C)C)cc2)o1	none
Cc1ccccc1NC(=O)CN1C(=O)S/C(=C\c2cccn2-c2cccc(C(=O)O)c2)C1=O	RBX1-CUL1 inh 51.2
COc1cccc(OC)c1OCc1cc(C2C3CCCC=C3C(C#N)C(=N)C2(C#N)C#N)c(C)cc1C (centres undefined)	none
CCOc1cc(C(c2c(C)[nH][nH]c2=O)c2c(C)[nH][nH]c2=O)ccc1OCc1cccc2ccccc12	RBX1-CUL1 inh 44.8
N#CC1=c2s/c(=C/c3cccc(C(F)(F)F)c3)c(=O)n2C(=N)C(C#N)C1c1cccc(C(F)(F)F)c1 (centres undefined)	none
CCN(C(=O)c1cc2c(Cl)nc3ccc(C)cc3c2s1)c1cc(OC)ccc1OC	none
CCN=C1CC=C(Br)C=C(C(=O)/C=C/c2cc(OC)ccc2OC)C1=O	RBX1-CUL1 inh 55
COC(=O)CN1C(=O)[C@@H]2[C@H](C1=O)[C@@H]1C=C[C@H]2C1	none
CCOc1ccccc1N1CCN(C(=O)/C=C/c2ccc(Br)cc2)CC1	none
Cc1ccc2[nH]c3c(c2c1)CCCC3NCCc1ccc(O)cc1 (centres undefined)	none
COc1cccc(/C=C(\C#N)c2nc3ccc(C)cc3[nH]2)c1	none
O=C1C=CC2(C=C1)OC(=O)c1ccccc1O2	RBX1-CUL1 inh 29
CCOC(=O)c1c(NC(=O)C(C(C)C)N2C(=O)c3ccccc3C2=O)sc2c1CCCC2 (centres undefined)	none
O=C1Oc2ccc3ccccc3c2C(=O)C1CC1C(=O)Oc2ccc3ccccc3c2C1=O (centres undefined)	RBX1-CUL1 inh 32
Cc1ccc(CCC(=O)Nc2c(F)cccc2F)cc1	none
CCN=C1CC=CC=C(C(=O)/C=C/c2ccccc2Br)C1=O	RBX1-CUL1 inh 36.3
O=C1C(=O)N(CNc2ccccc2Cl)c2ccccc21	none
CCN(CC)Cc1nc2ccccc2c(=O)[nH]1	none
O=C(Cn1ccn(-c2ccc(F)cc2)c(=O)c1=O)Nc1ccccc1C(F)(F)F	none
CCCCc1ccc(-n2nnc(C(=O)NC3CCCC3)c2C)cc1	none
CCOC(=O)C1=C(c2ccccc2)N=c2s/c(=C/c3cccc([N+](=O)[O-])c3O)c(=O)n2C1c1cccc(OC)c1 (centres undefined)	none
CO[C@H]1[C@H](NC(=O)c2ccncc2)c2ccccc2C12CCN(C(=O)CCC(C)C)CC2	none
CCc1cccc(CC)c1NC(=O)CSc1nc2ccc(NC(=O)c3cccc4ccccc34)cc2s1	none
COc1ccc(/C=C2\COc3ccccc3C2=O)cc1OC	none
CC(=O)Oc1cccc(/C=C2/C(=O)NN(c3ccc(F)cc3)C2=O)c1	none
Cc1ccc(-n2c(-c3ccccc3)cc(-c3ccccc3)nc2=O)cc1	none
Cc1ccc2nc(/C(C#N)=C/c3coc4ccccc4c3=O)[nH]c2c1	RBX1-CUL1 inh 25.9
CC1=C(C(=O)NCc2nc(-c3cccc(NC(=O)CCc4cccnc4)c3)oc2C)OCCO1	none
Cc1nn(-c2ccc(F)cc2)c(C)c1CN1C[C@H](O)[C@@H](N2CCOCC2)C1	none
CCc1ccc(N=C2NC(=O)/C(=C/c3cc(C)n(-c4ccncc4)c3C)S2)cc1	none
COc1ccc(C)cc1N1CC(C(=O)N2CCCCC2C)CC1=O (centres undefined)	none
O=c1[nH]cccc1-c1ccc[nH]c1=O	none
Cc1ccc(C(=O)COC(=O)C(Cc2c[nH]c3ccccc23)NC(=O)c2ccc(C(C)(C)C)cc2)cc1 (centres undefined)	none
CCCC(C(=O)O)N1C(=O)/C(=C/c2ccc(F)cc2)SC1=S (centres undefined)	none
CC(=O)N1c2ccccc2C2(O)N=C(C)SC12 (centres undefined)	RBX1-CUL1 inh 44
CCOc1cc(/C=C2\C(=O)NN(c3ccccc3)C2=O)cc(Cl)c1OCCOc1ccc(OC)cc1	none
C=CCN1C(=O)C(C#N)=C(C)/C(=C\c2ccc(-c3ccc(Cl)c(C(=O)OC(C)C)c3)o2)C1=O	none
O=C1c2ccccc2C(=O)C1C(c1ccc(F)cc1)c1ccc(F)cc1	none
COC(=O)/C(C#N)=C/c1c(OC)[nH]c2ccccc12	none
O=C1NC(=Nc2ccc(Br)cc2)S/C1=C\c1ccccc1O	none
Cc1cc2c(c(=O)o1)C(c1cc3c(cc1Br)OCO3)C(C#N)C(=N)O2 (centres undefined)	none
CCN1C(=O)/C(=C/c2ccc(-c3ccc(Cl)c(C(=O)O)c3)o2)C(=O)NC1=S	RBX1-CUL1 inh 87
COc1ccccc1/C=C/CN1CCCC(CNC(=O)c2cccnc2)C1 (centres undefined)	none
O=CN1CCCN(c2nc3nonc3nc2NCc2ccccc2)CC1	none
NC(=O)Cn1cc(/C=C2\SC(=NCc3ccccc3)N(Cc3ccccc3)C2=O)c2cc(Br)ccc21	none
O=C(CCc1cccs1)N1CCC2(CCCN(CC3CCCCC3)C2=O)C1 (centres undefined)	none
